SMILES strings stand for the structures. This is part of a sample that, as a whole, favours compounds with a hit. Of some 83,000 tested, about 20% had one in any assay.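 The endpoint reported here, percent growth, reads 100 for growth as untreated, 0 for no net growth and -100 for all cells dead.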 A number with no mark means an inactive call. The source made the active and inactive calls. Rule for the calls: active = growth percent below 10; inactive = the rest.

This experiment relates to HCT-15 colon. Put plainly: NCI-60 one-dose screen, 48 h (100 = growth as untreated, 0 = no growth, -100 = all killed). The following applies: 10 µM unless noted.
Take `OC(c1ccccc1)c1nnc(SCc2ccccc2)n1Cc1ccccc1` (centres undefined): the growth was 88.9%.
As for `COc1ccc(/C=C2\SC(=Nc3ccccc3)NC2=O)cc1`, the figure is -44.5% (active).
Next, `COc1ccc(-n2c(C(O)c3ccccc3)nn(CN3CCOCC3)c2=S)cc1` (centres undefined): 113%; `CN(O)c1nc(N(C)O)nc(N2CCOCC2)n1`: 22.5%; `O=C(NC(=S)Nc1cccc(NC(=S)NC(=O)c2ccccc2)c1)c1ccccc1`: 73.5%.
As for `Cn1c2c(c(=O)[nH]c1=O)NC1=C(C(=O)c3ccccc31)C1(C=C(O)c3ccccc31)N2` (centres undefined), the growth is 96.9%.
On to `Nc1nc(Nc2cccc(F)c2)nc2ccccc12`, for which the growth is 33.4%.
For the compound `COc1cc(OC)cc(N2C(=O)N(Cc3ccc(C(C)(C)C)cc3)c3ccccc3S2(=O)=O)c1`, the growth was 67.9%.
Next, `CC/C=C\C[C@H](O)C/C=C1/C(=O)C=C[C@@H]1C/C=C\CCCC(=O)OCCS(=O)(=O)c1ccccc1`: 62%; `COc1ccc(C2Nc3ncnc(N)c3N=C3c4ccccc4C(=O)C32)cc1` (centres undefined): 89.4%; `O=CCCCC(O)C=O` (centres undefined): 108%.
As to `COC(=O)/C(=C\c1c(-c2ccccc2)[nH]c2ccccc12)S(C)(=O)=O`, the growth was 34.5%.
For `COc1ccc(-c2nsc3c2NC(=O)CC3c2ccsc2)cc1` (centres undefined), the growth was 13.8%.
Next, `FC(F)(F)c1cccc(Nc2nc(-c3ccccc3)nc3ncccc23)c1`: 17.6%.
As for `COC(=O)/C(=C\c1c(C)[nH]c2ccccc12)S(=O)(=O)c1ccccc1`, the figure is 23.8%; as for `O=Nc1c(O)ccc2ccccc12.O=Nc1c(O)ccc2ccccc12.O=Nc1c([O-])ccc2ccccc12.[Fe+3]`, 105%.
For the compound `COc1cccc(C(=O)Cn2cc(/C=C(\C#N)S(=O)(=O)c3ccccc3)c3ccccc32)c1`, the growth is 110%.
Next, `CC(=O)O[C@@H]1/C=C/C(=O)N[C@@H](C)CCC/C=C/[C@@H]2CCC[C@H]21`: 114%.
Regarding `CC(C)(C)c1ccc(C2CC(=O)C3=C(C2)Nc2ccccc2N(C(=O)c2ccccc2Cl)C3c2ccc(F)cc2)cc1` (centres undefined), the growth was 19.3%.
In the case of `O=C1/C=C/[C@@H](O)[C@@H]2C[C@@H](O)C[C@H]2/C=C/CCCCO1`, the growth was 19.8%.
As for `CN1CCN(c2nc(Nc3ccc(O)cc3)nc3ccccc23)CC1`, the figure is 32.5%.
As for `O=C(NN1C(=O)CSC1c1ccc(Cl)cc1)c1[nH]c2ccc(F)cc2c1-c1ccccc1` (centres undefined), the figure is 55.7%; as for `CSc1nc2c(c(=O)n1C)N=C1c3ccccc3C(=O)C1C(c1ccccc1)N2` (centres undefined), 62.4%; as for `CCCC(=O)CC(C)=O.CCCC(=O)CC(C)=O.[Cu]`, 105%.
As for `N#C/C(=C\c1c(-c2ccccc2)[nH]c2ccccc12)S(=O)(=O)c1ccccc1`, the figure is 44.1%; as for `O=C(Nc1ccc(Cl)cc1)c1cc2ccccc2cc1OP(=O)(O)O`, 23.2%; as for `COc1ccc(/C=C2\N=C(c3ccccc3)N(c3ccc(-c4nc5ccc(C)cc5s4)cc3)C2=O)cc1`, 82.1%.
With `CSc1nc2c(c(=O)[nH]1)N=C1c3ccccc3C(=O)C1C(c1ccccc1)N2` (centres undefined), the growth is 36.8%.
With `CCOC(=O)c1c(Cl)c2c(n1Cc1ccccc1)-c1oncc1CCC2`, the growth was 36.1%.
Next, `COc1cc([C@@H]2NC(=O)NC(C)=C2C(=O)Nc2nc(-c3ccc(Cl)cc3)cs2)ccc1O`: 100%; `N#C/C(=C\c1c(-c2ccccc2)[nH]c2ccccc12)C(=O)c1ccccc1`: 42.1%.
As for `CCN(CC)c1cc(C)c2cc(NC(=O)c3cccc(OC)c3)ccc2n1`, the figure is 61.4%; as for `COc1nc2c(c(=O)n1C)N=C1c3ccccc3C(=O)C1C(c1ccccc1)N2` (centres undefined), 90.5%; as for `CCOc1ccccc1CN1CCc2nc3cc(C(C)(C)C)[nH]n3c(=O)c2C1`, 97.4%.
Next, `COc1ccc(-n2c(C(O)c3ccccc3)n[nH]c2=S)cc1` (centres undefined): 107%; `CC(=O)n1cc(-c2c[nH]c3ccccc23)c(-c2ccc(Cl)cc2)n1`: 80.9%.
In the case of `N#CC(C#N)=Cc1c(-c2ccccc2)[nH]c2ccccc12`, the growth was 35.3%.
Next, `Nc1ccc(C2c3ccccc3Oc3ccccc32)cc1`: 99.2%.
Next, `COc1cc(C#N)cc2[nH]c(=O)oc12`: 95.6%.
